Hits are enriched below; roughly 13% of the tested compounds scored in any of these assays.
HCV inh – HCV inhibition | Huh7.5.1 HCVcc-Cre infection, luciferase reporter, 44 h | Potency, µM (doses to about 41.8 µM), actives largely listed as inhibitors | 340,000 tested, 3.4% active; active means well fitted inhibition curve with a large enough effect; inconclusive means small, poorly fitted or top-dose-only effect, or another doubt; inactive means no such curve, though single readings can be large or run the other way
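1,000 cells/well; 4 h culture; + compound; + HCVcc-Cre (~0.5 moi); 44 h; luciferase substrate, RT 15 min; read 15 sec.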
MARV entry inh – inhibitors of Marburg virus binding or cell entry; Marburg virus pseudotyped entry inhibition, cell reporter; Potency, µM (titrated, usually from 37.8 µM), most hits filed as inhibitors; 300,000 tested, 1.8% active; AID 540276; calls by dose curve; tested in HEK293 cells
LASV entry inh – Lassa virus entry inhibition; Lassa virus pseudotype entry inhibition, cell reporter; 300,000 tested, 1.2% active; Potency, µM (top dose mostly 37.9 µM), usual class: inhibitors; calls by dose curve; tested in HEK293 cells; further: nearly all actives have a fitted effect of over 50% in size
FMDV inh – blocks foot and mouth disease virus; FMDV antiviral cell-based qHTS; Potency, µM (doses to about 57.9 µM), usual class: inhibitors; 410,000 tested, 1.2% active; calls by dose curve; tested in HEK293T cells; further: read-out not given here; nearly all actives have a fitted effect of over 45% in size
Shiga inhibitor – blocks Shiga toxin action in Vero cells; Vero cells, Shiga toxin protein synthesis inhibition reporter; inhibition, % at 38.7 µM; 290,000 tested, 9.2% active; AID 2315; in the data active means inhibition mostly above about 28%, no sharp cut-off; inactive means mostly below about 43%
CHX counter – counter-screen hit for Shiga toxin inhibitors, cycloheximide; 300,000 tested, 12% active; max response, %; AID 2314; cell reporter, cycloheximide protein synthesis inhibition counterscreen; in the data active means max response mostly above about 13%, no sharp cut-off; inactive means mostly below about 14%; further: read at 38.3 µM for the half of the compounds with a filed dose
Each line names hits and unclear results; the compound was inactive in the other large screens.

CCOc1ccc(-c2nc3c(c(SCC(=O)Nc4ccccc4C)n2)Cc2ccccc2O3)cc1	none (no result: HCV inh, Shiga inhibitor, CHX counter)
O=C(NCCc1ccccc1)c1ccc(S(=O)(=O)N2CCCC2)cc1	MARV entry inh inconclusive (no result: Shiga inhibitor, CHX counter)
CCOC(=O)c1ccc2ncc(C(=O)OCC)c(NCCN(C)C)c2c1	HCV inh inconclusive (no result: MARV entry inh, LASV entry inh, Shiga inhibitor, CHX counter)
CC(=O)Nc1ccc(NC(=O)c2ccc(C)c(S(=O)(=O)Nc3cccc(C)c3)c2)cc1	HCV inh 12.6µM, MARV entry inh 6.31µM
CCCN(CCC)C(=O)Cn1c(=O)n(Cc2ccc(C(=O)NCCc3ccc(OC)c(OC)c3)cc2)c(=O)c2ccccc21	none (no result: HCV inh, Shiga inhibitor, CHX counter)
CN1CCN(C(=S)c2ccc(-c3cc(Cl)ccc3Cl)o2)CC1	HCV inh inconclusive (no result: MARV entry inh, LASV entry inh)
CCCc1cc(C(=O)Nc2ccc(OC)cc2[N+](=O)[O-])cs1	CHX counter 27.8 (no result: MARV entry inh, LASV entry inh)
Cc1ccc2c(Cl)cc(Cl)c(OCC(=O)N3CCCC3)c2n1	Shiga inhibitor 67, CHX counter 35
Fc1cnc(N2CCOCC2)nc1N1CCOCC1	MARV entry inh inconclusive
Cc1cccc(S(=O)(=O)Nc2ccc(-c3nc4ccc(C)cc4s3)cc2)c1	MARV entry inh inconclusive, LASV entry inh inconclusive, Shiga inhibitor 74, CHX counter 83
CC1CCCN(C(=O)CCNS(=O)(=O)c2ccc(Br)cc2)C1 (stereo unspecified)	none (no result: Shiga inhibitor, CHX counter)
COCCNC(=O)/C(C#N)=C/c1cc(C)n(-c2ccc(C)cc2)c1C	HCV inh 10µM, MARV entry inh inconclusive, LASV entry inh inconclusive, Shiga inhibitor 63, CHX counter 49
CC(Oc1ccccc1)C(=O)Nc1nnc(C2CCCCC2)s1 (stereo unspecified)	Shiga inhibitor 130, CHX counter 49
COc1ccc(CCNC(=O)c2noc3c2CCCC3)cc1OC	CHX counter 9.1
Cc1ccc(C)c2[nH]c(=O)c(CCNS(=O)(=O)c3ccccc3)cc12	none (no result: MARV entry inh, LASV entry inh)
O=C(CN(C(=O)c1csnn1)c1cccc2ccccc12)NCc1ccccc1	none
COc1ccc(C(=O)c2ccc(OC)cc2OC)cc1	HCV inh inconclusive, MARV entry inh inconclusive, LASV entry inh inconclusive
O=C(N/N=C/c1ccccc1OC(F)F)NC1CCCCC1	MARV entry inh inconclusive
O=C(CSc1ccccc1)N1CCN(c2ccccn2)CC1	CHX counter 14.8
Cc1ccc(C(=O)CSc2nnc(COc3ccccc3)o2)cc1	LASV entry inh inconclusive
COc1ccc(/C=C2\N=C(c3ccccc3Cl)NC2=O)cc1	HCV inh inconclusive, CHX counter 34 (no result: MARV entry inh, LASV entry inh)
CCc1ccc(N2Cc3ccccc3C2)cc1	Shiga inhibitor 99, CHX counter 58 (no result: MARV entry inh, LASV entry inh)
Cc1ccccc1Nc1nc2ccccc2s1	MARV entry inh inconclusive, LASV entry inh inconclusive, Shiga inhibitor 135, CHX counter 66
O=[N+]([O-])c1ccc(C[n+]2cccc3c4ccccc4ccc32)cc1	none (no result: MARV entry inh, LASV entry inh)
COc1cc(/C=C/C(=O)Nc2ccc(OC)c(S(=O)(=O)N3CCOCC3)c2)ccc1OC(F)F	HCV inh 0.251µM, MARV entry inh inconclusive, LASV entry inh 12.6µM, FMDV inh inconclusive (no result: Shiga inhibitor, CHX counter)
CC1(c2ccccc2)CC(C)(C)N(C(=O)C2CCCO2)c2ccccc21 (stereo unspecified)	HCV inh inconclusive, MARV entry inh 18µM (no result: FMDV inh)
Cc1nc(C)c(C(=O)C2=C(O)C(=O)N(CCCn3ccnc3)C2c2ccc(Cl)cc2)s1 (stereo unspecified)	none
c1ccc(-c2onc(-c3ccco3)c2-c2ccc3[nH]ccc3c2)cc1	HCV inh inconclusive, Shiga inhibitor 42, CHX counter 34 (no result: MARV entry inh, LASV entry inh)
Cc1ccc(S(=O)(=O)Cn2nnnc2CN2CCOCC2)cc1	none (no result: FMDV inh)
COc1cc(-c2nnc(CSc3nnc(Nc4ccc(C(C)C)cc4)s3)o2)cc(OC)c1OC	HCV inh 7.1µM, MARV entry inh inconclusive, LASV entry inh inconclusive, CHX counter 19
CCN(CC)c1ccc(NC(=O)C(C)C)cc1	none
CCN(CC)CC(O)Cn1c(C)c(-c2ccccc2)c2cc([N+](=O)[O-])ccc21 (stereo unspecified)	HCV inh 14µM, MARV entry inh inconclusive, LASV entry inh inconclusive
Cc1ccc(S(=O)(=O)Nc2nc3ccccc3s2)cc1	LASV entry inh inconclusive
COc1ccccc1NC(=O)CSc1nnc(-c2cccc(Cl)c2)o1	MARV entry inh inconclusive (no result: HCV inh, Shiga inhibitor, CHX counter)
CSC1=N/C(=C\c2ccc(Cl)cc2)C(=O)N1N(C)C	none
CC(C)Cc1nn2c(N)c(/C=C3\C=Nc4ccccc43)c(=O)nc2s1	none
CC(=O)NS(=O)(=O)c1ccc2c(c1)C(=O)c1cc(S(=O)(=O)NC(C)=O)ccc1-2	none (no result: MARV entry inh, LASV entry inh, Shiga inhibitor)
COc1ccc(-c2cc(C(=O)Nc3ccc(C(N)=O)cc3)c3ccccc3n2)cc1	HCV inh inconclusive, MARV entry inh inconclusive, Shiga inhibitor 65.0, CHX counter 16.1 (no result: LASV entry inh)
c1ccc(N2CCN(c3ncccn3)CC2)cc1	LASV entry inh inconclusive, CHX counter 21.9
CC1CCc2nc(NC(=O)Nc3ccc4c(c3)OCO4)sc2C1 (stereo unspecified)	HCV inh inconclusive, MARV entry inh inconclusive, LASV entry inh inconclusive, Shiga inhibitor 91, CHX counter 45
Cc1ccc(NC(=O)NCC2CC2(Cl)Cl)cc1 (stereo unspecified)	LASV entry inh inconclusive, Shiga inhibitor 125.3, CHX counter 30.5
CCN1CCN(Cc2ccc(NC(=O)c3ccc(C)c(NC(=O)N4CCNC4=O)c3)cc2C(F)(F)F)CC1	HCV inh inconclusive (no result: MARV entry inh, LASV entry inh)
[O-][N+]1=c2ccc(Nc3ccccc3)cc2=NC12CCCCC2	HCV inh inconclusive, MARV entry inh 2.2µM, LASV entry inh inconclusive, Shiga inhibitor 89, CHX counter 51
COc1ccccc1OCCOc1ccc(C(=O)c2ccccc2)cc1	HCV inh inconclusive, LASV entry inh inconclusive, FMDV inh inconclusive
CC(=O)N1CCSc2ccc(S(=O)(=O)Nc3cccc(C)c3)cc21	HCV inh 14µM (no result: MARV entry inh, LASV entry inh)
Cc1c(Cl)cccc1NC(=S)N(Cc1cccs1)C1CCCC1	LASV entry inh inconclusive, CHX counter 16
CCNC(=S)Nc1ccc(N2CCCCC2)cc1	CHX counter 25
O=[N+]([O-])c1ccc(/C=N/NC(=S)Nc2ccccc2)o1	Shiga inhibitor 48, CHX counter 23
COc1cc2nc(N3CCN(c4cc(C)ccc4C)CC3)nc(N)c2cc1OC	HCV inh 7.08µM, MARV entry inh 4.47µM, LASV entry inh inconclusive, FMDV inh 25.1µM
Cc1ccc(OCCNC(=O)c2cccc(S(=O)(=O)NCc3ccccc3)c2)cc1	HCV inh inconclusive, MARV entry inh 6.3µM, LASV entry inh inconclusive (no result: Shiga inhibitor, CHX counter)
Cc1ccc(NC(=S)Nc2ccc(OC(F)F)c(Cl)c2)cc1F	HCV inh 13µM
COc1ccc(S(=O)(=O)N(CC(=O)NCc2ccncc2)Cc2ccccc2)cc1	none
CCOC(=O)c1ccccc1NC(=O)Cn1cnc2c(oc3ccccc32)c1=O	LASV entry inh inconclusive, Shiga inhibitor 56, CHX counter 30
O=C(O)CSCCc1ccccn1	MARV entry inh inconclusive
Cc1cc(C)c(NC2=NS(=O)(=O)c3ccccc32)c(C)c1	none
O=C(Nc1nccs1)C1CC(=O)N(c2ccccc2)C1 (stereo unspecified)	none
O=C(Cc1ccccc1)Nc1ccc(NC(=O)c2ccco2)cc1	MARV entry inh inconclusive, Shiga inhibitor 51, CHX counter 18
c1ccc(-c2cc3ncc4c(n3n2)-c2ccccc2OC4)cc1	MARV entry inh inconclusive, LASV entry inh inconclusive (no result: HCV inh, Shiga inhibitor, CHX counter)
COc1ccccc1OCCNC(=O)c1ccc2c(c1)OCCO2	none (no result: Shiga inhibitor, CHX counter)
CCCSc1ccc2nc(NC(=O)OC)[nH]c2c1	MARV entry inh inconclusive, LASV entry inh 2.1µM, Shiga inhibitor 141, CHX counter 35
CC(=O)N1CCc2cc([N+](=O)[O-])ccc21	none (no result: Shiga inhibitor, CHX counter)
Cn1ccsc1=NC(=O)c1ccc(CS(C)(=O)=O)cc1	MARV entry inh inconclusive, Shiga inhibitor 39
COc1ccccc1N(CC(=O)N1CCC(C(N)=O)CC1)S(=O)(=O)c1ccccc1	none

Screening results (PubChem)
